Entries with a potency or affinity are not part of this list. Calls of active or inactive are those of the source.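 How the source made its calls: active means compounds lowering cell ATP signal whose fitted half-maximal concentration is at most twice the top tested dose; inconclusive means flat curve with 30 to 70% signal loss, or poor fit; inactive means the rest.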

This experiment is described as follows: HEK293T cell cytotoxicity, dose response, cytotoxicity control, CellTiter-Glo luminescence, dry powder, set 6 (AID 651949). Conditions: HEK293T viability, CellTiter-Glo ATP luminescence, 48 h; series mostly up to 26 µM. For orientation: Cellular ATP, detected with luciferase, serves as a proxy for viable cell number.
As to `c1ccc(-c2nnc(SCc3cscn3)o2)cc1`, the compound was classed as inactive.
With `c1ccc(-c2nnc(SC(c3ccccc3)c3ccccc3)o2)cc1`, the compound was called inactive.
For the compound `c1ccc(CSc2nnc(C3CCCCC3)o2)cc1`, the outcome was inactive.
For `c1ccc(COc2nnc(-c3ccccc3)o2)cc1` the value was “inactive”; for `COc1cccc(-c2nnc(SCc3ccccc3)o2)c1`, “inactive”.
Under `Clc1cccc(CSc2nnc(-c3ccccc3)o2)c1` stands “inactive”.
Regarding `CSc1nnc(-c2ccccc2)o1`, the compound was classed as inactive.
Under `FC(F)(F)c1ccccc1CSc1nnc(-c2ccccc2)o1` stands “inactive”; under `N#Cc1ccc(-c2nnc(SCc3ccccc3)o2)cc1`, “inactive”; under `FC(F)(F)Oc1cccc(CSc2nnc(-c3ccccc3)o2)c1`, “inactive”.
For `CC1(O)CN(CCSc2nnc(-c3ccccc3)o2)C1` the value was “inactive”.
For `Cc1cccc(-c2nnc(SCc3ccccc3)o2)c1` the value was “inactive”; for `FC(F)(F)Oc1ccc(CSc2nnc(-c3ccccc3)o2)cc1`, “inactive”.
`Cc1cccc(CSc2nnc(-c3ccccc3)o2)c1`: the result was inactive.
Consider `FC1(F)CCN(CCSc2nnc(-c3ccccc3)o2)CC1`, for which the result was inactive.
For `c1ccc(-c2nnc(SCc3ncco3)o2)cc1` the value was “inactive”.
Under `Fc1ccc(-c2nnc(SCc3ccccn3)o2)cc1` stands “inactive”; under `COc1ccc(CSc2nnc(-c3ccc(Cl)cc3)o2)nc1`, “inactive”.
Regarding `Clc1ccc(CSc2nnc(-c3ccccc3)o2)cc1`, the result was inactive.
For `Clc1cccc(-c2nnc(SCc3ccccc3)o2)c1` the value was “inactive”; for `c1ccc(-c2nnc(SCCN3CCOCC3)o2)cc1`, “inactive”.
For `c1ccc(CSc2nnc(-c3ccco3)o2)cc1` the value was “inactive”; for `O=S(Cc1ccccc1)c1nnc(-c2ccccc2)o1` (centres undefined), “inactive”.
For `COc1ccc(-c2nnc(SCc3ccccn3)o2)cc1` the value was “inactive”; for `CS(=O)(=O)c1ccc(-c2nnc(SCc3ccccc3)o2)cc1`, “inactive”; for `O=C(Cc1ccccc1)c1nnc(-c2ccccc2)o1`, “inactive”.
As to `c1ccc(CSc2nnc(Cc3ccccc3)o2)cc1`, the call was inactive.
On to `Clc1ccc(-c2nnc(SCc3ccccn3)o2)cc1`, for which the result was inactive.
Under `Cc1ccc(CSc2nnc(-c3ccccc3)o2)cc1` stands “inactive”.
For `c1ccc(-c2nnc(SCC3CC3)o2)cc1` the value was “inactive”.
Under `c1ccc(-c2nnc(SC3CCCCC3)o2)cc1` stands “inactive”; under `O=S(Cc1cn(-c2ccccc2)nn1)c1nnc(-c2ccc(Cl)cc2)o1` (centres undefined), “inactive”.
Regarding `Clc1ccccc1-c1nnc(SCc2ccccc2)o1`, the result was inactive.
Under `O=S(Cc1cn(Cc2ccccc2)nn1)c1nnc(-c2ccc(Cl)cc2)o1` (centres undefined) stands “inactive”; under `Fc1ccc(CSc2nnc(-c3ccncc3)o2)cc1`, “inactive”.
For `c1ccc(Cn2cc(CSc3nnc(C4CCCC4)o3)nn2)cc1` the value was “inactive”; for `FC(F)(F)Oc1cccc(-c2nnc(SCc3ccccc3)o2)c1`, “inactive”.
Under `c1ccc(-c2nnc(SCc3ccccn3)o2)cc1` stands “inactive”; under `c1ccc(CSc2nnc(-c3ccccc3)s2)cc1`, “inactive”.
